# A selection: hits, their analogues and other compounds. The true share with any hit is near 7.3%.
# FLuc modulator = inhibits or activates purified firefly luciferase, miR-21 counter-screen; P08659; purified FLuc, Km substrates, luminescence inhibition; Potency, µM (doses to about 57.5 µM), most hits filed as inhibitors; actives 6.9% (n = 360,000); further: nearly all actives have a fitted effect of over 55% in size
# Target sequence (P08659 whole entry, looked up): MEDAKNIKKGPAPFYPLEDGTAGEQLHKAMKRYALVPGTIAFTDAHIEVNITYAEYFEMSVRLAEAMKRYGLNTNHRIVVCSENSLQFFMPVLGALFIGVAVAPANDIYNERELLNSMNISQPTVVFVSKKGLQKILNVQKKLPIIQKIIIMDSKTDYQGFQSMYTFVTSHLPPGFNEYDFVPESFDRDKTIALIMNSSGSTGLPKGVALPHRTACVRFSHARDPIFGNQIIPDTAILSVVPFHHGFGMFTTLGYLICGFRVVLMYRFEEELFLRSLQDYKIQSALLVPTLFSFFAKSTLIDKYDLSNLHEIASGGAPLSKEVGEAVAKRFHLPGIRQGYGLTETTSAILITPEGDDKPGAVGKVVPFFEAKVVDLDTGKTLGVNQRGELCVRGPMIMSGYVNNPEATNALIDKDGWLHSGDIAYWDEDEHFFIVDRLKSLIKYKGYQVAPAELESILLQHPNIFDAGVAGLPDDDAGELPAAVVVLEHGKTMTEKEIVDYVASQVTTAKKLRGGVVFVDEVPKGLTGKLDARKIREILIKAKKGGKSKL
#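 Purified P. pyralis luciferase (10nM final) with 10uM D-luciferin and 10uM ATP (Km levels) in 50mM Tris acetate pH 7.5, 10mM Mg acetate, 0.01% Tween-20, 0.05% BSA; qHTS 6-point titration, ~60 µM downward; luminescence read.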
# NPC1 prom act = activates the NPC1 promoter; Huh7 NPC1 promoter luciferase reporter, 24 h; Potency, µM (titrated, usually from 9.22 µM), most hits filed as activators; actives 2.4% (n = 320,000); further: nearly all actives have a fitted effect of over 60% in size
#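 Quantitative HTS used a cell-based reporter: Huh7 cells stably bearing the NPC1 promoter upstream of luciferase were treated with compounds for 24 h, and promoter activation was read as luminescence.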
# SMN2 splice enh = increases expression of the SMN2 splice variant. HEK293 SMN2-luciferase splicing reporter, luminescence, 30-36 h. Potency, µM (highest dose often 46.1 µM), actives largely listed as activators. actives 2.8% (n = 210,000); further: nearly all actives have a fitted effect of over 55% in size
#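 HEK293 cells carry an SMN2 […]–luciferase reporter in which exon 7 inclusion puts luciferase in frame. Cells were plated 10-12 h before compound addition, then incubated 30-36 h at 37C. ONE-Glo luminescence was read; sodium butyrate at 4.5 mM final served as control.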
# Rab9 prom act = Rab9 promoter activation; AID 485297; actives 2.8% (n = 320,000); Potency, µM (titrated, usually from 9.22 µM), usual class: activators; Huh7 Rab9 promoter-luciferase reporter, luminescence, 24 h; further: nearly all actives have a fitted effect of over 60% in size
#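 Huh7 reporter line, Rab9 promoter upstream of luciferase. Compound exposure 24 h at 37 °C in reduced-serum medium with 10% FBS. Read-out: luminescence.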
# ELG1 genotox = genotoxicity induction in ELG1-luciferase HEK293T cells; actives 1.3% (n = 330,000); HEK293T ELG1-luciferase reporter, luminescence, 16 h; Potency, µM (doses to about 46 µM), actives largely listed as activators; further: nearly all actives have a fitted effect of over 60% in size
#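 Screening used a luciferase reporter fused to human ELG1 in HEK293T cells. Luminescence was read on a CCD plate imager after 16 hr exposure and 30 min ONE-Glo incubation.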
# p53 reactivation = restores transcriptional activity of mutant p53; H1299 p53-A138V BP100-luciferase reporter, luminescence, 24 h; Potency, µM (top dose mostly 92.2 µM), most hits filed as activators; actives 0.063% (n = 320,000); AID 504706; further: nearly all actives have a fitted effect of over 45% in size
#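 H1299 (p53-null), stable ts p53-A138V + BP100-Luc; 1000 cells/well, Opti-MEM/10% FBS; cpd 4 pt, 1:5; 24 h, 37 deg C, 5% CO2; detection reagent 10 min RT; luminescence.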
# A number is an active result; – = inactive; ? = inconclusive; · = no result given; [ ] = dose if it differs, or a comment. The call rests on the fitted dose curve; in most records, active means well fitted curve in the direction sought with a large enough effect; inconclusive means small, poorly fitted or top-dose-only effect, or another doubt; inactive means no such curve, though single readings can be large; an effect the other way counts as inactive or inconclusive.
SMILES,FLuc modulator,NPC1 prom act,SMN2 splice enh,Rab9 prom act,ELG1 genotox,p53 reactivation
CCC1CN(C(=O)N2CCC(C(=O)NCCc3ccc(OC)cc3OC)CC2)c2cc(C)ccc2O1 (configuration not stated),–,·,·,·,·,·
CCc1ccc(NC(=O)CSc2cn(CC(=O)N3CCOCC3)c3ccccc23)cc1,–,·,·,·,·,·
Cc1cc(C)cc(OCC(=O)OCC(=O)Nc2cc(S(=O)(=O)N3CCOCC3)ccc2C)c1,–,–,·,–,–,–
O=C(N/N=C/C(Br)=C\c1ccccc1)c1ccco1,3µM,2.5µM,·,4µM,?,?
Nc1ccc(-c2nc3ncccc3o2)c(Cl)c1,4.8µM,2µM,13µM,3.2µM,10µM,–
O=C(NCCC1=CCCCC1)c1ccc(Br)o1,?,–,–,–,16.4µM,?
Cn1c(C(=O)NCc2ccccc2Cl)cc2sc(Cl)cc21,?,·,28µM,·,·,·
O=C(Nc1ccccc1)Nc1nccs1,24µM,–,?,–,–,–
Cc1ccc(N(Cc2cccs2)C(=O)C(C)Oc2ccc(Cl)c(C)c2)cc1 (configuration not stated),–,·,·,·,·,·
COc1ccccc1OCCNC(=O)c1ccc2c(c1)OCCO2,?,3.2µM,·,2.2µM,?,–
COc1ccc(-c2nc(SCC(=O)Nc3ccc4c(c3)OCO4)c(-c3ccccc3)[nH]2)cc1,–,·,–,·,·,·
CC(=O)NC1CC(=O)N(c2ccc3c(c2)OCCO3)C1 (configuration not stated),–,·,·,·,·,·
O=C(COC(=O)c1cccc(O)c1)c1ccccc1,?,–,·,–,?,–
CC(C)OC(=O)COc1ccc(-c2ccccc2)cc1,12µM,–,–,–,–,–
Cc1ccc(C)c(S(=O)(=O)c2nnn3c2nc(NCc2ccc4c(c2)OCO4)c2sccc23)c1,–,·,·,·,·,·
COc1ccc(NC(=O)c2ccccc2SC)c(OC)c1,–,–,–,–,–,–
O=C(Nc1ccc2c(c1)nc1n2CCOC1)c1ccccc1,15µM,2.2µM,–,3.2µM,?,–
CC(C)c1ccc(NC(=O)c2cc(S(=O)(=O)NCc3ccccc3Cl)ccc2F)cc1,–,·,·,·,·,·
C[C@@H](N)/C(N)=N/O,·,·,–[9.22 µM],·,·,·
CC(=O)NNc1nc(-c2ccc(NC(C)=O)cc2)cs1,–,–,–,–,–,–
CCOc1ncccc1C(=O)Nc1ccc2c(c1)OCCCO2,?,–,·,–,–,–
Cc1sc2nc(SCC(=O)Nc3ccccc3F)[nH]c(=O)c2c1C,–,–,·,–,–,–
Cc1ccc(C(=O)NCC(c2cccnc2)N2CCc3ccccc32)cc1C (configuration not stated),–,·,·,·,·,·
Cc1cc(C)cc(N2C(=O)CSC23C(=O)N(CC(=O)Nc2ccc(F)cc2F)c2ccccc23)c1 (configuration not stated),–,·,·,·,·,·
Cc1ccsc1/C=N/NC(=O)c1ccc2nc[nH]c2c1,?,–,–,?,–,?
SMILES,FLuc modulator,NPC1 prom act,SMN2 splice enh,Rab9 prom act,ELG1 genotox,p53 reactivation
CC(=O)Nc1ccc(-c2cc(C(=O)O)c3ccc(C)cc3n2)cc1,16.9µM,–,·,–,–,–
CN1CCC(Oc2ccc(Sc3ccccc3)cc2)CC1,12µM,–,–,–,?,?
CCOC(=O)c1csc(NC(=O)C2CCCCC2)n1,?,–,?,–,?,?
COc1cc(Cl)c(C)cc1NC(=O)c1cccc(OC)c1OC,6.75µM,?,?,?,–,–
COc1ccc(OC)c(N=c2ssnc2Cl)c1,15µM,–,–,–,–,–
O=C1CNC(=S)N1c1nc(-c2ccccc2)cs1,2.69µM,2.82µM,11.2µM,2.82µM,?,10µM
O=C(NCc1ccco1)c1cc(-c2cccs2)nc2ccccc12,–,–,–,–,–,–
C[C@@H](C(=O)NCc1ccc(C(F)(F)F)nc1)[C@H]1C[C@]1(C)[C@H](NC(=O)OCc1ccccc1)c1ccccc1,·,·,–,·,·,·

# Screening data as filed in PubChem.
